Measurements: the supplement of paper PMC13380429

test system: Vero E6 infected with SARS-CoV-2; assay: SARS-CoV-2 infection rate relative to infected DMSO; higher = more infection, active = 60 or less; conditions: 24 h

| Compound | SARS-CoV-2 infection rate |
| --- | --- |
| CC[C@@]1(O)C(=O)OCc2c1cc1n(c2=O)Cc2cc3c(CN(C)C)c(O)ccc3nc2-1 [topotecan] (10 µM) | 108% (inactive) |
| CC(=O)Nc1ccc(OC[C@](C)(O)C(=O)Nc2ccc([N+](=O)[O-])c(C(F)(F)F)c2)cc1 [andarine] (10 µM) | 116% (inactive) |
| OC[C@H]1O[C@@H](n2cnc3c(NC4CCCC4)nc(Cl)nc32)[C@H](O)[C@@H]1O [2-chloro-N6-cyclopentyladenosine] (10 µM) | 95% (inactive) |
| Cc1cnc(NC(=O)Nc2cc(Br)c(C)cc2OC[C@@H]2CNCCO2)cn1 (0.833333 µM) | 111% (inactive) |
| N[C@@H]1[C@H]2CN(c3nc4c(cc3F)c(=O)c(C(=O)O)cn4-c3ccc(F)cc3F)C[C@@H]12 [trovafloxacin] (10 µM) | 108% (inactive) |
